# Test results: publication PMC7862700, “An all-to-all approach to the identification of sequence-specific readers for epigenetic DNA modifications on cytosine”
# Columns and labels:
# Experiment in all cases: DAPPL (digital affinity profiling via proximity ligation, sequencing); 10 mM Tris-HCl pH 7.5, 50 mM NaCl, 1 mM DTT, 4% glycerol, room temperature, 30 min; GST-TFs on glutathione beads, 16-mer random dsDNA library, 0.1% formaldehyde crosslink after washing; high values mean tight binding
# FLI1 = target: T1, FLI1 (Homo sapiens, UniProt Q01543 1-452); details: protein: recombinant; tags: N-terminal GST; dsDNA, one strand shown
# T1 sequence: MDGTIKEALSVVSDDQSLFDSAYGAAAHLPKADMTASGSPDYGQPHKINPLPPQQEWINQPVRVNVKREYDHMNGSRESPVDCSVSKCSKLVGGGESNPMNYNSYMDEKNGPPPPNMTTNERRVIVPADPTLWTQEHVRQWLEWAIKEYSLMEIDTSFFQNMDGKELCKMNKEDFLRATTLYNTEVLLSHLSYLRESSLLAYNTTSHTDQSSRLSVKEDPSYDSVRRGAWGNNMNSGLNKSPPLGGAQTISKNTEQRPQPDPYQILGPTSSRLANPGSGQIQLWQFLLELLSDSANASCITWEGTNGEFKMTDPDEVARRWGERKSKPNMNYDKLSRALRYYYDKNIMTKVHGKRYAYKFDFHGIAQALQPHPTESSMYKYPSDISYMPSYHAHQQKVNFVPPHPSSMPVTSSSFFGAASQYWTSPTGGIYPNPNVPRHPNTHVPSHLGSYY
# Procedure, shortened: (§1)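 GST fusions of human transcription factors were expressed in yeast and captured with glutathione beads. Once given DNA barcodes and pooled alongside a tag-only sample, they were incubated for 30 min at room temperature with 200 nmole of a random double-stranded 16-mer DNA library in Tris/NaCl/DTT/glycerol buffer, then washed, crosslinked (0.1% formaldehyde), proximity-ligated, PCR-amplified and sequenced on an Illumina NextSeq500. The binding signal of each hexamer is its read frequency for a factor divided by its frequency for the tag-only sample.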
# ELK1 = target: T2, ELK1 (Homo sapiens, UniProt P19419 1-428); details: protein: recombinant; tags: N-terminal GST; dsDNA, one strand shown
# T2 sequence: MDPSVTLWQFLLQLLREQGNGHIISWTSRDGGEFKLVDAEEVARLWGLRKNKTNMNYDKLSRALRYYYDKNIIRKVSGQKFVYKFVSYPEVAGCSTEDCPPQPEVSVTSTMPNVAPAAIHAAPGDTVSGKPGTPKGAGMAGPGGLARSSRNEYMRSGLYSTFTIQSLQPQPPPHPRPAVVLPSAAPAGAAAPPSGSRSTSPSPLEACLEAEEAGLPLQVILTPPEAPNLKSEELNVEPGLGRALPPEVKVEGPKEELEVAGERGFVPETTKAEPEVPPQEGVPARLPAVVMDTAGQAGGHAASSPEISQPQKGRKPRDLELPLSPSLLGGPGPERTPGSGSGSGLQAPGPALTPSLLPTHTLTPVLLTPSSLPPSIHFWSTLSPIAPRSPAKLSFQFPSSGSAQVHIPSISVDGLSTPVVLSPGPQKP
# Procedure, shortened: as §1
# GABPA = target: T3, GABPA (Homo sapiens, UniProt Q06546 1-454); details: protein: recombinant; tags: N-terminal GST; dsDNA, one strand shown
# T3 sequence: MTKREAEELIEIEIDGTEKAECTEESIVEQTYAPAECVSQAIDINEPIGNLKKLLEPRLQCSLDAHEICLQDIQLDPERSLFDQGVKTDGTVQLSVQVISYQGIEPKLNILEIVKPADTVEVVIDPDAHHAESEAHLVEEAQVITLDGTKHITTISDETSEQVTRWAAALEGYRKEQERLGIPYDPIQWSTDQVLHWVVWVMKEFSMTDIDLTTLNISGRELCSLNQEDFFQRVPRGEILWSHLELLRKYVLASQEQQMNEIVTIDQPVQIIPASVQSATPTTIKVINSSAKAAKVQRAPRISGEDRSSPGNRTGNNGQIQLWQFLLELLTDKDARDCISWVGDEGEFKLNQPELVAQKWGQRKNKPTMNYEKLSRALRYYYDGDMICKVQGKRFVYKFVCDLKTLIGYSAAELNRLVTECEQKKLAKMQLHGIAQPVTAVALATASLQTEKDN
# Procedure, shortened: as §1
# ERG = target: T4, ERG (Homo sapiens, UniProt P11308 1-479); details: protein: recombinant; tags: N-terminal GST; dsDNA, one strand shown
# T4 sequence: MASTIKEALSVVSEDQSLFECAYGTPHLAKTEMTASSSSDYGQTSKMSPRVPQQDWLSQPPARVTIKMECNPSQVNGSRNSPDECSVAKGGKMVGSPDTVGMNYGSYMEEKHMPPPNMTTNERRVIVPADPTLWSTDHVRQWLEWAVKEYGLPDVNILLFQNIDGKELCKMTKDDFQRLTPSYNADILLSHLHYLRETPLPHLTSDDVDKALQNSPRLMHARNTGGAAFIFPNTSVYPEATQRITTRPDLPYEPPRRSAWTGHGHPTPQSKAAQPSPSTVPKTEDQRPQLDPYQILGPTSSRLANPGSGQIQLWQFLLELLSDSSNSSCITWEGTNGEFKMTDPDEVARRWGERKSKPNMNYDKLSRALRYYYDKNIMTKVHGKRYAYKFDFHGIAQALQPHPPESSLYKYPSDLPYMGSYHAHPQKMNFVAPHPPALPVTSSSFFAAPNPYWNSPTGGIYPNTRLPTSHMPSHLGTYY
# Procedure, shortened: as §1
# ELF1 = ELF1 (Homo sapiens, UniProt P32519 1-619); details: protein: recombinant; tags: N-terminal GST; dsDNA, one strand shown
# Sequence of ELF1 (P32519 whole entry): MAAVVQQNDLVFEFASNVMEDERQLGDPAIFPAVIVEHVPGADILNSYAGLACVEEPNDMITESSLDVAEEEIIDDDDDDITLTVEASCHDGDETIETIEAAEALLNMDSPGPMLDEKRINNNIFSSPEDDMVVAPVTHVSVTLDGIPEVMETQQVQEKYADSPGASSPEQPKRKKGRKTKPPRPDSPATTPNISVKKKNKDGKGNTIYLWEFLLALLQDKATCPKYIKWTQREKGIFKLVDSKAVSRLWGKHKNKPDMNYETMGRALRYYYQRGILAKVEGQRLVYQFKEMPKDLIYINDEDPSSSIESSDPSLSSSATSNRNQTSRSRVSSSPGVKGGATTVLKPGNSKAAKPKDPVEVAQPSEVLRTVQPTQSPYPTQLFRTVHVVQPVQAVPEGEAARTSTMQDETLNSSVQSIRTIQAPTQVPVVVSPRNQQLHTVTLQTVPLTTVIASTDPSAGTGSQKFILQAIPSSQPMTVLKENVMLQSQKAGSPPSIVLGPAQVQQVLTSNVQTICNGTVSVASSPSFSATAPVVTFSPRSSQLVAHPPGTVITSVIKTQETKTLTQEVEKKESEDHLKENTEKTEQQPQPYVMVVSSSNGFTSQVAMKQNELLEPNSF
# Procedure, shortened: as §1
# EHF = target: T5, EHF (Homo sapiens, UniProt Q9NZC4 1-300); details: protein: recombinant; tags: N-terminal GST; dsDNA, one strand shown
# T5 sequence: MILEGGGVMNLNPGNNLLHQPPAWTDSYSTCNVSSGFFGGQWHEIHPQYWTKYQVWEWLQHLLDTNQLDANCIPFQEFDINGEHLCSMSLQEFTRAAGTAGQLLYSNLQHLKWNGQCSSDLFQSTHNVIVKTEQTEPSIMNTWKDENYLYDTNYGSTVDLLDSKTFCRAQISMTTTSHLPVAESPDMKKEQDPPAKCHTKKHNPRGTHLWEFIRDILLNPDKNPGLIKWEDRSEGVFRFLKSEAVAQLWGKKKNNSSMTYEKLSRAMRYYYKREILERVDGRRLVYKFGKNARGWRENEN
# Procedure, shortened: as §1
# SPI1 = SPI1 (Homo sapiens, UniProt P17947 1-270); details: protein: recombinant; tags: N-terminal GST; dsDNA, one strand shown
# Procedure, shortened: as §1
# SPIB = SPIB (Homo sapiens, UniProt Q01892 1-262); details: protein: recombinant; tags: N-terminal GST; dsDNA, one strand shown
# Sequence of SPIB (Q01892 whole entry): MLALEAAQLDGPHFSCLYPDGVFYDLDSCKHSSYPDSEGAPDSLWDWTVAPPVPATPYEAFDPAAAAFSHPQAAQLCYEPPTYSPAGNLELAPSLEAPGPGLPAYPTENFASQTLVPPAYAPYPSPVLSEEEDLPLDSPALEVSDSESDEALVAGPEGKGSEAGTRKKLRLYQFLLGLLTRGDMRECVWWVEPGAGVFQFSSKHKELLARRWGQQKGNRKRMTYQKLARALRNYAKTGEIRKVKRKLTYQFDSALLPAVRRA
# Procedure, shortened: as §1
# ELK3 = target: T6, ELK3 (Homo sapiens, UniProt P41970 1-407); details: protein: recombinant; tags: N-terminal GST; dsDNA, one strand shown
# T6 sequence: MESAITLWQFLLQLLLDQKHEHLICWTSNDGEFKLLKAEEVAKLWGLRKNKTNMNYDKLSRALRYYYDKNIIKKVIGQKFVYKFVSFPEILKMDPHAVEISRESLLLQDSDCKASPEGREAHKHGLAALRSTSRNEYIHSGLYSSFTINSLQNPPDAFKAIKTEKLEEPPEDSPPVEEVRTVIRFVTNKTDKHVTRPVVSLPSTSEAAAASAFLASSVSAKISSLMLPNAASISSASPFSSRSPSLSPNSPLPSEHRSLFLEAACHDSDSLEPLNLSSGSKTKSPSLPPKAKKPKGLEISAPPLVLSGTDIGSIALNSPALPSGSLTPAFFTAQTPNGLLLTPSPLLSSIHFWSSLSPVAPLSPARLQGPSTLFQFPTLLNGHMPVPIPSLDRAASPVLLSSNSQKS
# Procedure, shortened: as §1
# FEV = target: T7, FEV (Homo sapiens, UniProt Q99581 1-238); details: protein: recombinant; tags: N-terminal GST; dsDNA, one strand shown
# T7 sequence: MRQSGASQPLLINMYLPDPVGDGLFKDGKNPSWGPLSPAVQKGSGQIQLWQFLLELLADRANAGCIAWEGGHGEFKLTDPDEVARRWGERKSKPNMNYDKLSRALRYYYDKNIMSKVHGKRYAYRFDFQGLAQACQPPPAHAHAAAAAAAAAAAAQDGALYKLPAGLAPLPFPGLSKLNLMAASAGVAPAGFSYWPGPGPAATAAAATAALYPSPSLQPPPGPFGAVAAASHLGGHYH
# Procedure, shortened: as §1
# ETV5 = ETV5 (Homo sapiens, UniProt P41161 1-510); details: protein: recombinant; tags: N-terminal GST; dsDNA, one strand shown
# Sequence of ETV5 (P41161 whole entry): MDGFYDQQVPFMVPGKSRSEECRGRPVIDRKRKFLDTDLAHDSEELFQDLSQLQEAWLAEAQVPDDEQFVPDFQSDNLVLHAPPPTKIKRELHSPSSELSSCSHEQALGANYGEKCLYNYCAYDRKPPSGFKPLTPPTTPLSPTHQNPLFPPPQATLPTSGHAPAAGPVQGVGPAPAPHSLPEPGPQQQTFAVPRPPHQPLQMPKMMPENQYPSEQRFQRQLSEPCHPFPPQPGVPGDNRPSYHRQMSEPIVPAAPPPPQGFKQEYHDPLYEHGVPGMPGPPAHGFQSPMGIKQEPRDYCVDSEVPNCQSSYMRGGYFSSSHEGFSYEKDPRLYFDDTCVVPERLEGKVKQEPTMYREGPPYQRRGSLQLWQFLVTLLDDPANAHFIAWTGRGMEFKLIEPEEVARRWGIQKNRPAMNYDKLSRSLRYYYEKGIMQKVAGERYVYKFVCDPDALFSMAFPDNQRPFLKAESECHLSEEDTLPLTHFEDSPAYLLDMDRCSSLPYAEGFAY
# Procedure, shortened: as §1
# HSF1 = HSF1 (Homo sapiens, UniProt Q00613 1-529); details: protein: recombinant; tags: N-terminal GST; chain copies: 3; dsDNA, one strand shown
# Sequence of HSF1 (Q00613 whole entry): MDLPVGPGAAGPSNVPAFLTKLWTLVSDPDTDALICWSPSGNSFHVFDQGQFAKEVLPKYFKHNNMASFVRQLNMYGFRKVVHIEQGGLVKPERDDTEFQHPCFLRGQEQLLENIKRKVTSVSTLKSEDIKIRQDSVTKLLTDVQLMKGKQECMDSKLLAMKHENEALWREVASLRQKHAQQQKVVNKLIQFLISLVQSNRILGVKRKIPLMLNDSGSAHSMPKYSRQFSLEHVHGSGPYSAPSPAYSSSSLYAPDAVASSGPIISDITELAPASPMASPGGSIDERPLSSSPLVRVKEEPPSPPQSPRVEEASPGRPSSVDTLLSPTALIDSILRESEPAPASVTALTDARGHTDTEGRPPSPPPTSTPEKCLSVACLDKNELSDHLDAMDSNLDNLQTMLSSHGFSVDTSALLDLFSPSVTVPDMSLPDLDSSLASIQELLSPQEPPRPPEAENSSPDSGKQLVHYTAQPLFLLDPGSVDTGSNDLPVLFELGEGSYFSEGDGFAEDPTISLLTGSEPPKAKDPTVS
# Procedure, shortened: as §1
# SPIC = target: T8, SPIC (Homo sapiens, UniProt Q8N5J4 1-248); details: protein: recombinant; tags: N-terminal GST; dsDNA, one strand shown
# T8 sequence: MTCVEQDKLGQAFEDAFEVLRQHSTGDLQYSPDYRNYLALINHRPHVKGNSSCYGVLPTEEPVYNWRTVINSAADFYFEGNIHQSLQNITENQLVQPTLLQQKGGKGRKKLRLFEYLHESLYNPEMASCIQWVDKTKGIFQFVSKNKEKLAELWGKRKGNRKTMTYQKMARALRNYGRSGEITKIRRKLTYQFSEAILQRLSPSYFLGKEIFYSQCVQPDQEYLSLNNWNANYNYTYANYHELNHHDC
# Procedure, shortened: as §1
# ELF4 = ELF4 (Homo sapiens, UniProt Q99607 1-663); details: protein: recombinant; tags: N-terminal GST; dsDNA, one strand shown
# Sequence of ELF4 (Q99607 whole entry): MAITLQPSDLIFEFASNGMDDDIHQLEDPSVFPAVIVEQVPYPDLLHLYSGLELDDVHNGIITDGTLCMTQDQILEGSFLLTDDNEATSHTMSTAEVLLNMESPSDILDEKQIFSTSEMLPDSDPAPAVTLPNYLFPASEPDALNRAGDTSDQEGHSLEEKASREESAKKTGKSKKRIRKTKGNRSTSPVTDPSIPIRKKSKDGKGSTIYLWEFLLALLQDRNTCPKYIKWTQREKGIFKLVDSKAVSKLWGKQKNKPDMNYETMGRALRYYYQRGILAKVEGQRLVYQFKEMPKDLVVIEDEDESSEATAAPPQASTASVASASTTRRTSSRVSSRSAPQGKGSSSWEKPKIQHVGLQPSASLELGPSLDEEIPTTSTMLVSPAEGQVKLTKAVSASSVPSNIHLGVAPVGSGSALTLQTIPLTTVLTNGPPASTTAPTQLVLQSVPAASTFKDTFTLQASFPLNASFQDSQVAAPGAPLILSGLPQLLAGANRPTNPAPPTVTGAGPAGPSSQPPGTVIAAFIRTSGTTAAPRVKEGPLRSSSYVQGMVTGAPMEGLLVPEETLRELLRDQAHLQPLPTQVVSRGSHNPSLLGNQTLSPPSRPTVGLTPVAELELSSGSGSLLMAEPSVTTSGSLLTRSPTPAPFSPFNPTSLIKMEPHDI
# Procedure, shortened: as §1
# ELK4 = target: T9, ELK4 (Homo sapiens, UniProt P28324-2 1-405); details: protein: recombinant; tags: N-terminal GST; dsDNA, one strand shown
# T9 sequence: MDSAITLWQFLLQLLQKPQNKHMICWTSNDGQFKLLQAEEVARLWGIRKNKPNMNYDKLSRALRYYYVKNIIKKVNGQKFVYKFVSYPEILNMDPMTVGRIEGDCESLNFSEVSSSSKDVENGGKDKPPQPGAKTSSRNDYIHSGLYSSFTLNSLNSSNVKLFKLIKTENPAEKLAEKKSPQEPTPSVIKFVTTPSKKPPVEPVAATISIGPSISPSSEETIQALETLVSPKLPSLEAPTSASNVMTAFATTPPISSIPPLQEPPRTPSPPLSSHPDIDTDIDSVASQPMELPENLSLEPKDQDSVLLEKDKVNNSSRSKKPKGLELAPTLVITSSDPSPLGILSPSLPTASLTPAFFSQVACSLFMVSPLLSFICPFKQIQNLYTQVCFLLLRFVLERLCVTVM
# Procedure, shortened: as §1
# ETV2 = target: T10, ETV2 (Homo sapiens, UniProt O00321 1-342); details: protein: recombinant; tags: N-terminal GST; dsDNA, one strand shown
# T10 sequence: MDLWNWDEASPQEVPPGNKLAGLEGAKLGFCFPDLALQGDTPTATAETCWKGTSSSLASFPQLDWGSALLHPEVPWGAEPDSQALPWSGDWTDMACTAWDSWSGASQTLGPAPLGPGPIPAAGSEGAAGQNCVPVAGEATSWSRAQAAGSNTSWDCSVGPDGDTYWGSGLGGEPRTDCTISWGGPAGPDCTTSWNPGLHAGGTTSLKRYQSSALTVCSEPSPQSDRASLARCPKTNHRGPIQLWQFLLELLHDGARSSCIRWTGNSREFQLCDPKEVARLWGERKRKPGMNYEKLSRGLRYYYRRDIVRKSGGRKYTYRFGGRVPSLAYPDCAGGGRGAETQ
# Procedure, shortened: as §1
# ELF3 = target: T11, ELF3 (Homo sapiens, UniProt P78545 1-371); details: protein: recombinant; tags: N-terminal GST; dsDNA, one strand shown
# T11 sequence: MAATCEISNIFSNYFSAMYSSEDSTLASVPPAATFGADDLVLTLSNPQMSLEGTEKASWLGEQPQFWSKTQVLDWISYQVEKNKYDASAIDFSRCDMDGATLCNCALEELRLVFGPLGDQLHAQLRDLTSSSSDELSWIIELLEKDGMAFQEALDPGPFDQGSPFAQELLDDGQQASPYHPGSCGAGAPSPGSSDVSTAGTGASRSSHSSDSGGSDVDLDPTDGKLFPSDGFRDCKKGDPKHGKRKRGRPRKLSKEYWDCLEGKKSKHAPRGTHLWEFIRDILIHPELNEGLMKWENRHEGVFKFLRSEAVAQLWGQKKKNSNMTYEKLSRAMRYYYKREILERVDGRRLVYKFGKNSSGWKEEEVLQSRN
# Procedure, shortened: as §1
# CRX = CRX (Homo sapiens, UniProt O43186 1-299); details: protein: recombinant; tags: N-terminal GST; dsDNA, one strand shown
# Sequence of CRX (O43186 whole entry): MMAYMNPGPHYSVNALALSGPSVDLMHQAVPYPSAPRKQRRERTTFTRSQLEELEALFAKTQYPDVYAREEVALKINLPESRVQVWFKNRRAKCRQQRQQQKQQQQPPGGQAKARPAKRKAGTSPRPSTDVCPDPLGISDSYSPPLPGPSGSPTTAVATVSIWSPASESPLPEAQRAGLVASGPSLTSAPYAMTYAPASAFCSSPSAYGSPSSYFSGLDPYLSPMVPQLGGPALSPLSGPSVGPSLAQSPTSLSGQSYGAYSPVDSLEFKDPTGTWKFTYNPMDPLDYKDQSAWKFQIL
# Procedure, shortened: as §1
# ETV1 = ETV1 (Homo sapiens, UniProt P50549 1-477); details: protein: recombinant; tags: N-terminal GST; dsDNA, one strand shown
# Sequence of ETV1 (P50549 whole entry): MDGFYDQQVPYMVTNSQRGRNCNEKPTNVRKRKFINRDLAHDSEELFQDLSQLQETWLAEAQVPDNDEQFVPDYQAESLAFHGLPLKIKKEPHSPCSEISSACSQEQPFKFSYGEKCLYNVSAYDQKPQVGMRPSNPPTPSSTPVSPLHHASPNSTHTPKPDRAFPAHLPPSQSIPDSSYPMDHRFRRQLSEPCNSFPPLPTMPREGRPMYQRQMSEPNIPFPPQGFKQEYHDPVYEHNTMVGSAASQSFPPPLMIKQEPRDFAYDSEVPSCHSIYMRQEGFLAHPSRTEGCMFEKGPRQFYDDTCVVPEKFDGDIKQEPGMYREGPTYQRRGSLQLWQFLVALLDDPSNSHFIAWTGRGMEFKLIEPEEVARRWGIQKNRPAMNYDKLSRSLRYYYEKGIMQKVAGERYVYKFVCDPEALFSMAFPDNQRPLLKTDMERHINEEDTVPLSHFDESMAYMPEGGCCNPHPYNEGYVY
# Procedure, shortened: as §1
sequence,measurement,setting,value
TTGCTG,binding signal,FLI1,"1.25 fold enrichment (6-mer frequency, TF over GST control)"
same,binding signal,ELK1,"1.13 fold enrichment (6-mer frequency, TF over GST control)"
same,binding signal,GABPA,"1.21 fold enrichment (6-mer frequency, TF over GST control)"
same,binding signal,ERG,"1.13 fold enrichment (6-mer frequency, TF over GST control)"
same,binding signal,ELF1,"1.29 fold enrichment (6-mer frequency, TF over GST control)"
same,binding signal,EHF,"1.25 fold enrichment (6-mer frequency, TF over GST control)"
same,binding signal,SPI1,"1.18 fold enrichment (6-mer frequency, TF over GST control)"
same,binding signal,SPIB,"1.28 fold enrichment (6-mer frequency, TF over GST control)"
same,binding signal,ELK3,"1.33 fold enrichment (6-mer frequency, TF over GST control)"
same,binding signal,FEV,"1.13 fold enrichment (6-mer frequency, TF over GST control)"
same,binding signal,ETV5,"1.09 fold enrichment (6-mer frequency, TF over GST control)"
same,binding signal,HSF1,"1.23 fold enrichment (6-mer frequency, TF over GST control)"
same,binding signal,SPIC,"1.02 fold enrichment (6-mer frequency, TF over GST control)"
same,binding signal,ELF4,"1.35 fold enrichment (6-mer frequency, TF over GST control)"
same,binding signal,ELK4,"1.34 fold enrichment (6-mer frequency, TF over GST control)"
same,binding signal,ETV2,"1.42 fold enrichment (6-mer frequency, TF over GST control)"
same,binding signal,ELF3,"1.33 fold enrichment (6-mer frequency, TF over GST control)"
same,binding signal,CRX,"1.26 fold enrichment (6-mer frequency, TF over GST control)"
same,binding signal,ETV1,"1.39 fold enrichment (6-mer frequency, TF over GST control)"
